Assay outcomes deposited in PubChem BioAssay by National Center for Advancing Translational Sciences (NCATS).
Nrf2 activator: qHTS of Nrf2 Activators; 410,000 compounds, 0.31% hits; AID 624171, 2012; AREc32 ARE-luciferase reporter (MCF7-derived line), luminescence, 24 h; Potency, µM (titrated, usually from 46.1 µM), without a hit: at the top dose activation, actives largely listed as activators; note: % of control where 0% means no effect; nearly all actives have a fitted effect of over 65% in size
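ARE activation measured as luciferase luminescence (Steady-Glo, 30 min RT) in AREc32_Fluc cells after 24 hr compound exposure at 37 deg C, 5% CO2; cells seeded overnight at 1000/well in OPTI-MEM, 5% FBS.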
Nrf2 block: Nrf2 qHTS screen for inhibitors; A549 ARE-Fluc reporter, luciferase luminescence, 18-24 h; Potency, µM (doses to about 46 µM), for inactives: at the highest dose activity change, negative = inhibition, actives largely listed as inhibitors; 360,000 compounds, 2.1% hits; AID 504444, 2011; note: % is set by controls: 0 for no effect and ±100 for the full control effect; nearly all actives have a fitted effect of over 60% in size
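Nrf2 activity is the BugLite luminescence, read 15 min after reagent at room temperature, following CellTiter-Fluor cytotoxicity readout (30 min, 37C). Compound titrations were applied for 18-24 h to 5000 A549 ARE_Fluc cells/well in 5% FBS OPTI-MEM.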
A549 tox-1: Nrf2 qHTS screen for inhibitors: counterscreen for cytotoxicity | Potency, µM (doses to about 46 µM), inactives show at the top dose activity change, negative = cytotoxicity, hits mostly inhibitors | A549 ARE-Fluc cells, CellTiter-Fluor viability, 18-24 h | 390,000 compounds, 0.16% hits; note: % is set by controls: 0 for no effect and ±100 for the full control effect
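A549 ARE_Fluc cells in 5% FBS OPTI-MEM were exposed to compounds in concentration-response for 18-24 h at 37 deg C. Viability was read by CellTiter-Fluor fluorescence (Ex 405/Em 525) after 30 min, before the luciferase read.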
IDH1 R132H inh: qHTS for Inhibitors of mutant isocitrate dehydrogenase 1 (IDH1): qHTS | IDH1-R132H enzyme, NADPH consumption, diaphorase/resazurin fluorescence | Potency, µM (series often up to 76.6 µM), for the others: top-dose activity change, negative = inhibition, most hits filed as inhibitors | 390,000 compounds, 0.093% hits | AID 602179, 2012; note: % is set by controls: 0 for no effect and ±100 for the full control effect; nearly all actives have a fitted effect of over 65% in size
Target sequence (O75874 whole entry R132H, stated change not applied): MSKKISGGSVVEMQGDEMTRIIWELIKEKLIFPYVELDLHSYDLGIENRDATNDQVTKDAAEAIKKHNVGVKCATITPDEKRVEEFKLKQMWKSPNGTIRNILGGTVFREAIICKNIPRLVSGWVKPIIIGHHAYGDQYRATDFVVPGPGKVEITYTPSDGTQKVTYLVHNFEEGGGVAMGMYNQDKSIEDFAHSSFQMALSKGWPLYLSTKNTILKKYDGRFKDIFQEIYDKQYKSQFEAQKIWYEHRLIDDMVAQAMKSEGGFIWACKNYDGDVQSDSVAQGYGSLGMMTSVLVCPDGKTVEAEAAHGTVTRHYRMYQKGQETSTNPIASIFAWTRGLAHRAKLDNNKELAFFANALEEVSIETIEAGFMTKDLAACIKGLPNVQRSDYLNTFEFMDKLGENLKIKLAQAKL
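IDH1-R132H (0.5 ug/mL dispensed) in pH 7.5 Tris buffer was preincubated 30 min with compound, then given a substrate mix of 0.016 mM NADPH and 2 mM alpha-KG for 80 min at room temperature; remaining NADPH was read by diaphorase/resazurin fluorescence.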
ELG1 DNA repair: qHTS screen for small molecules that inhibit ELG1-dependent DNA repair in human embryonic kidney (HEK293T) cells expressing luciferase-tagged ELG1. HEK293T ELG1-luciferase reporter, luminescence, 16 h; DNA damage induced by 5-fluorouridine. Potency, µM (top dose mostly 46.1 µM), for the others: top-dose activity change, negative = inhibition, usual class: inhibitors. 330,000 compounds, 2.3% hits. AID 504467, 2011; note: % is set by controls: 0 for no effect and ±100 for the full control effect; nearly all actives have a fitted effect of over 55% in size
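5-Fluorouridine DNA damage + compound/DMSO, 2,000 cells/well, 16 h, 37 °C/5% CO2. ONE-Glo, 30 min RT, luminescence. Readout = decrease in reporter signal.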
FLuc enzyme inh: Nrf2 qHTS screen for inhibitors: Purified Fluc Biochemical Counterscreen for Hit Validation | shares compounds with Nrf2 block | 1,400 compounds, 4% hits | purified firefly luciferase, luminescence inhibition | Potency, µM (series often up to 57.5 µM), without a hit: top-dose activity change, negative = inhibition, usual class: inhibitors; note: % is set by controls: 0 for no effect and ±100 for the full control effect; nearly all actives have a fitted effect of over 65% in size
A549 tox-2: Nrf2 qHTS screen for inhibitors: A549 ARE-Fluc Cytotoxicity Counterscreen for Hit Validation; A549 ARE-Fluc cells, cytotoxicity counterscreen; shares compounds with Nrf2 block; 1,400 compounds, 2% hits; Potency, µM (doses to about 46.1 µM), without a hit: at the highest dose activity change, negative = cytotoxicity, most hits filed as inhibitors;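 note: cells exposed to compounds for 18 to 24 hours; % is set by controls: 0 for no effect and ±100 for the full control effect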
Nrf2 ARE inh: Nrf2 qHTS screen for inhibitors: Nrf2 A549 ARE-Fluc Confirmation Assay for Hit Validation; shares compounds with Nrf2 block; A549 ARE-firefly luciferase reporter, luminescence; Potency, µM (top dose mostly 46.1 µM), inactives show at the top dose activity change, negative = inhibition, hits mostly inhibitors; 1,400 compounds, 74% hits; AID 720524, 2013; note: % is set by controls: 0 for no effect and ±100 for the full control effect; nearly all actives have a fitted effect of over 65% in size
Numbers without * were called inactive; ? = inconclusive; · = no result given; ! = not confirmed by another sample; [ ] = another dose, or the depositor's remark. Compounds with a hit are over-represented: about 3.8% of the library has one in this group of screens. Calls come from the whole dose curve; as a rule, active = well fitted curve in the direction sought with a large enough effect; inconclusive = small, poorly fitted or top-dose-only effect, or another doubt; inactive = no such curve, though single readings can be large; an effect the other way counts as inactive or inconclusive. Potency is the fitted concentration of half-maximal effect.

SMILES	Nrf2 activator	Nrf2 block	A549 tox-1	IDH1 R132H inh	ELG1 DNA repair	FLuc enzyme inh	A549 tox-2	Nrf2 ARE inh
Clc1cccc(-n2ncc3c(Nc4ccc5c(c4)OCCO5)ncnc32)c1	0%	·	-1%	18%	·	·	·	·
CC1=CC(=O)C2=C(C)CC[C@@H]3[C@H](OC(=O)[C@H]3C)[C@@H]12	0%	6.5µM*	-3%	-11%	20%	6%	-8%	6.5µM*
COCCCNC(=O)CC1C[C@H](C(=O)N2CCCCC2)[C@@]2(C)c3[nH]c4ccc(OC)cc4c3CCN2C1=O (stereo partly drawn)	0%	11%	-1%	4%	8%	·	·	·
O=C(CNc1cccc2ccccc12)N/N=C/c1ccc[nH]1	4%	3.7µM*	-8%	-2%	18%	?	-18%	2.9µM*
CC(C)N(C(=O)[C@H]1C[C@H](CC(=O)NCC23CC4CC(CC(C4)C2)C3)C(=O)N2CCc3c([nH]c4cc(-c5ccco5)ccc34)[C@]12C)C(C)C	-1%	?	-21%	-3%	-17%	·	·	·
C/C(=N\NC(=O)c1ccc(Cl)c(Cl)c1)c1ccccn1	0%	2.3µM*	?	-1%	?	?	-23%	·
Cc1ccc(NC(=O)C(=O)NCC2OCCc3ccccc32)cc1 (stereo not drawn)	1%	26%	-4%	4%	?	·	·	·
Cc1ccc(N(CC2=NCCN2)c2cccc(O)c2)cc1	0%	7.3µM*!	?	-11%	?	-1%	-7%	10µM*
COc1ccc(CCNC(=O)c2ccc(N(C)S(=O)(=O)c3ccc(C)cc3)cc2)cc1OC	2%	?	-2%	5%	?	·	·	·
COc1ccc(OC)c(NC(=O)c2c(N3CCCC3=O)c3cc(OC)ccc3n2C)c1	-1%	-3%	2%	-8%	·	·	·	·
COc1ccc(S(=O)(=O)N2CCOC2CNC(=O)C(=O)NCCc2ccccc2OC)cc1C (stereo not drawn)	1%	?	2%	-13%	?	·	·	·
CCOC(=O)C1CCN(C(=O)c2c(C)oc3c2C(=O)c2ccccc2C3=O)CC1	-4%	?	?	5%	?	·	·	·
Cc1cc(NC(=O)c2cc(-c3ccc(F)cc3)on2)nn1Cc1ccc(Cl)cc1	0%	6.5µM*	-14%	6%	·	0%	-10%	2.9µM*
Cc1cc(CN(C)C(=O)c2cc(COc3ccc4ncccc4c3)on2)on1	2%	4.6µM*	-17%	-3%	?	-25%	-3%	5.2µM*
Cc1cc(/C=C(\C#N)C(=O)Nc2ccc(Cl)cc2)c(C)n1-c1ccc(N2CCOCC2)c([N+](=O)[O-])c1	-1%	5.2µM*	-23%	-1%	?	2%	-10%	4.6µM*
COc1ccc(CCNc2c(C)c(C)nc3ncnn23)cc1	0%	1µM*	?	-1%	-1%	0%	-22%	2.1µM*
NC(=O)COC(=O)c1ccccc1Nc1ccc(SC(F)F)cc1	5%	?	0%	3%	15%	·	·	·
CC(=O)OCC(=O)C1(O)CCC2C3CCC4=CC(=O)C=CC4(C)C3(F)C(O)CC21C (stereo not drawn)	0%	0.01µM*	-5%	4%	·	1%	-2%	0.013µM*
COc1cc(C(C)=O)ccc1OCC(=O)Nc1ccc2nc(C)sc2c1	-1%	-9%	-1%	-6%	-24%	·	·	·
CC(C)c1ccc(NC(=O)CN2C(=O)CSc3ccc(S(=O)(=O)N4CCCC4)cc32)cc1	5%	?	-4%	-11%	·	·	·	·
COc1ccc(NC(=O)c2cc(S(=O)(=O)N3CCCC3)cn2C)cc1Cl	0%	3.7µM*	-7%	1%	26%	-16%	1%	16%
COc1ccc(CC(=O)Nc2cccc(S(=O)(=O)N3CCCCCC3)c2)cc1OC	2%	1.8µM*	?	0%	-20%	-3%	-22%	4.1µM*
Cc1ccc2oc3c(SCc4nc5ccccc5[nH]4)nc(C)nc3c2c1	7%	?	-13%	·	0%	·	·	·
COc1cccc(/C=N/n2c(N)c(S(=O)(=O)c3cccs3)c3nc4ccccc4nc32)c1OC	0%	3.7µM*	?	0%	?	-1%	-13%	·
Cc1cc(C2=NNC(=NC3CC3)SC2)c(C)n1-c1ccccc1F	-3%	0.92µM*	-4%	?	?	3%	-10%	·
SMILES	Nrf2 activator	Nrf2 block	A549 tox-1	IDH1 R132H inh	ELG1 DNA repair	FLuc enzyme inh	A549 tox-2	Nrf2 ARE inh
O=c1cc(-c2ccc(O)cc2)oc2c1ccc1ccccc12	0%	?	-8%	23%	?	·	·	·
CCc1ccc(OC(C)c2nc(-c3ccc(-n4cccc4)cc3)no2)cc1 (stereo not drawn)	0%	8.2µM*	9%	-15%	·	1%	3%	8.2µM*
COC(=O)c1cccc(S(=O)(=O)N(Cc2ccco2)Cc2cc3ccc(OC)cc3[nH]c2=O)c1	0%	7%	-14%[1.84 µM]	4%	?	·	·	·
O=S(=O)(c1ccccc1)[C@@]1(c2ccc(Br)cc2)C[C@@H]2ON=C(c3ccccc3)[C@@H]2C1	3%	-28%	4%	-16%	22%	·	·	·
Cc1ccc(S(=O)(=O)c2cccc(S(=O)(=O)N3CCCC3)c2)cc1S(=O)(=O)N1CCCC1	0%	8.2µM*	-26%	-3%	?	0%	-11%	21µM*
CCCN1C(=O)C(NC(C)=O)c2ccccc21 (stereo not drawn)	0%	1%	3%	0%	-3%	·	·	·
O=S(=O)(c1ccc2oc3ccccc3c2c1)N1CCCC1	0%	-16%	-1%	-2%	-17%	·	·	·
CC12CCC(=O)C=C1CCC1C2C(O)CC2(C)C1CCC21OCC1=O (stereo not drawn)	0%	?	-8%	1%	·	·	·	·
CC(=O)Nc1cccc(S(=O)(=O)Nc2ccc(C)c(C)c2)c1	·	?	-1%	·	·	·	·	·
CC(=O)Nc1ccc(S(=O)(=O)Nc2cccc(-c3ccc(N4CCC(C)CC4)nn3)c2)cc1	-1%	·	?	31%	·	·	·	·
